Source: article PMC11006913

What was measured:
Experiment in all cases: PBM; 200 nM protein, PBS
Details in all cases: dsDNA, one strand shown
HOXB6 [1] = target: HOXB6 (Homo sapiens, UniProt P17509 132-218, K202E)
HOXB6 [2] = target: HOXB6 (Homo sapiens, UniProt P17509 132-218)
SIX6 = target: T1, SIX6 (Homo sapiens, UniProt O95475 114-200, T165G)
T1 sequence: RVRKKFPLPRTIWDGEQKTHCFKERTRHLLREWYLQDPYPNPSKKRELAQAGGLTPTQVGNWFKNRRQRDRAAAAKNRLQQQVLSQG

ALX4 = ALX4 (Homo sapiens, UniProt Q9H161 200-286, Q225E)
ALX4, sequence (Q9H161 200-286 Q225E): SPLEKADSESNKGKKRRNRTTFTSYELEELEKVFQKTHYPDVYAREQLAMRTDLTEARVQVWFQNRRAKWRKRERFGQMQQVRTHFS

HOXC9 = HOXC9 (Homo sapiens, UniProt P31274 178-260, R222W)
HOXC9, sequence (P31274 178-260 R222W): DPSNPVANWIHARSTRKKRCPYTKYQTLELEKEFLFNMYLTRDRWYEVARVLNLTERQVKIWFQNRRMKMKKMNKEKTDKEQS

HOXB6 (Homo sapiens, UniProt P17509 132-218), sequence (P17509 132-218): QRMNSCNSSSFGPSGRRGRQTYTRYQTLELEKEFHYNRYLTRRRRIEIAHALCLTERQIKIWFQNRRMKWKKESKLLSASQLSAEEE
HOXB6 (Homo sapiens, UniProt P17509 132-218, K202E), sequence (P17509 132-218 K202E): as the sequence (P17509 132-218) above, with K71E counted along it

Sequence: GAGAGGGC
- binding signal (HOXB6 [1]): 8.82 upbm affinity estimate (log intensity, higher = more binding, comparable within an allelic series)
- binding signal (HOXB6 [2]): 8.79 upbm affinity estimate (log intensity, higher = more binding, comparable within an allelic series)

Sequence: GGCGTGGA
- binding signal (HOXB6 [1]): 9.09 upbm affinity estimate (log intensity, higher = more binding, comparable within an allelic series)
- binding signal (HOXB6 [2]): 9.03 upbm affinity estimate (log intensity, higher = more binding, comparable within an allelic series)

Sequence: AATAGTTC
- binding signal (HOXB6 [1]): 9.51 upbm affinity estimate (log intensity, higher = more binding, comparable within an allelic series)
- binding signal (HOXB6 [2]): 10.1 upbm affinity estimate (log intensity, higher = more binding, comparable within an allelic series)

Sequence: TGACTTAA
- binding signal (HOXB6 [1]): 9.69 upbm affinity estimate (log intensity, higher = more binding, comparable within an allelic series)
- binding signal (HOXB6 [2]): 10.5 upbm affinity estimate (log intensity, higher = more binding, comparable within an allelic series)

Sequence: CGGTAGGC
- binding signal (HOXB6 [1]): 9.06 upbm affinity estimate (log intensity, higher = more binding, comparable within an allelic series)
- binding signal (HOXB6 [2]): 8.98 upbm affinity estimate (log intensity, higher = more binding, comparable within an allelic series)

Sequence: AGTCCTCC
- binding signal (HOXB6 [1]): 9.17 upbm affinity estimate (log intensity, higher = more binding, comparable within an allelic series)
- binding signal (HOXB6 [2]): 9.06 upbm affinity estimate (log intensity, higher = more binding, comparable within an allelic series)

Sequence: CCGGCGCA
- binding signal (HOXB6 [1]): 9.01 upbm affinity estimate (log intensity, higher = more binding, comparable within an allelic series)
- binding signal (HOXB6 [2]): 9.07 upbm affinity estimate (log intensity, higher = more binding, comparable within an allelic series)

Sequence: TAGAATGA
- binding signal (HOXB6 [1]): 9.57 upbm affinity estimate (log intensity, higher = more binding, comparable within an allelic series)
- binding signal (HOXB6 [2]): 10.3 upbm affinity estimate (log intensity, higher = more binding, comparable within an allelic series)

Sequence: CCGGGGCA
- binding signal (HOXB6 [1]): 8.98 upbm affinity estimate (log intensity, higher = more binding, comparable within an allelic series)
- binding signal (HOXB6 [2]): 8.98 upbm affinity estimate (log intensity, higher = more binding, comparable within an allelic series)

Sequence: CCTCGGAC
- binding signal (HOXB6 [1]): 9.1 upbm affinity estimate (log intensity, higher = more binding, comparable within an allelic series)
- binding signal (HOXB6 [2]): 8.96 upbm affinity estimate (log intensity, higher = more binding, comparable within an allelic series)

Sequence: TAATGGAA
- binding signal (HOXB6 [1]): 9.72 upbm affinity estimate (log intensity, higher = more binding, comparable within an allelic series)
- binding signal (HOXB6 [2]): 10.8 upbm affinity estimate (log intensity, higher = more binding, comparable within an allelic series)

Sequence: ATCACATG
- binding signal (HOXB6 [1]): 9.52 upbm affinity estimate (log intensity, higher = more binding, comparable within an allelic series)
- binding signal (HOXB6 [2]): 9.98 upbm affinity estimate (log intensity, higher = more binding, comparable within an allelic series)

Sequence: CAAAATGG
- binding signal (HOXB6 [1]): 9.63 upbm affinity estimate (log intensity, higher = more binding, comparable within an allelic series)
- binding signal (HOXB6 [2]): 10.4 upbm affinity estimate (log intensity, higher = more binding, comparable within an allelic series)

Sequence: CGGTGTGC
- binding signal (HOXB6 [1]): 9.02 upbm affinity estimate (log intensity, higher = more binding, comparable within an allelic series)
- binding signal (HOXB6 [2]): 8.92 upbm affinity estimate (log intensity, higher = more binding, comparable within an allelic series)

Sequence: CTCCGAAG
- binding signal (HOXB6 [1]): 9.06 upbm affinity estimate (log intensity, higher = more binding, comparable within an allelic series)
- binding signal (HOXB6 [2]): 9.02 upbm affinity estimate (log intensity, higher = more binding, comparable within an allelic series)

Sequence: GGCAGCAC
- binding signal (HOXB6 [1]): 9.12 upbm affinity estimate (log intensity, higher = more binding, comparable within an allelic series)
- binding signal (HOXB6 [2]): 9.12 upbm affinity estimate (log intensity, higher = more binding, comparable within an allelic series)

Sequence: AAGGGAGC
- binding signal (HOXB6 [1]): 9.01 upbm affinity estimate (log intensity, higher = more binding, comparable within an allelic series)
- binding signal (HOXB6 [2]): 8.99 upbm affinity estimate (log intensity, higher = more binding, comparable within an allelic series)

Sequence: GCTGGCTA
- binding signal (HOXB6 [1]): 9.09 upbm affinity estimate (log intensity, higher = more binding, comparable within an allelic series)
- binding signal (HOXB6 [2]): 9 upbm affinity estimate (log intensity, higher = more binding, comparable within an allelic series)

Sequence: CCAGCGGA
- binding signal (HOXB6 [1]): 9.05 upbm affinity estimate (log intensity, higher = more binding, comparable within an allelic series)
- binding signal (HOXB6 [2]): 8.93 upbm affinity estimate (log intensity, higher = more binding, comparable within an allelic series)

Sequence: AGGGAGGA
- binding signal (HOXB6 [1]): 9.04 upbm affinity estimate (log intensity, higher = more binding, comparable within an allelic series)
- binding signal (HOXB6 [2]): 9.03 upbm affinity estimate (log intensity, higher = more binding, comparable within an allelic series)

Sequence: AATGGCTA
- binding signal (HOXB6 [1]): 9.56 upbm affinity estimate (log intensity, higher = more binding, comparable within an allelic series)
- binding signal (HOXB6 [2]): 10.8 upbm affinity estimate (log intensity, higher = more binding, comparable within an allelic series)

Sequence: GGTTTTTA
- binding signal (HOXB6 [1]): 9.65 upbm affinity estimate (log intensity, higher = more binding, comparable within an allelic series)
- binding signal (HOXB6 [2]): 10.3 upbm affinity estimate (log intensity, higher = more binding, comparable within an allelic series)

Sequence: GGCTCGAC
- binding signal (HOXB6 [1]): 9.13 upbm affinity estimate (log intensity, higher = more binding, comparable within an allelic series)
- binding signal (HOXB6 [2]): 8.81 upbm affinity estimate (log intensity, higher = more binding, comparable within an allelic series)

Sequence: AATGTTGT
- binding signal (HOXB6 [1]): 9.62 upbm affinity estimate (log intensity, higher = more binding, comparable within an allelic series)
- binding signal (HOXB6 [2]): 10.2 upbm affinity estimate (log intensity, higher = more binding, comparable within an allelic series)

Sequence: AAGCAGGC
- binding signal (HOXB6 [1]): 9.08 upbm affinity estimate (log intensity, higher = more binding, comparable within an allelic series)
- binding signal (HOXB6 [2]): 9.05 upbm affinity estimate (log intensity, higher = more binding, comparable within an allelic series)

Sequence: TCTCATAA
- binding signal (HOXB6 [1]): 9.55 upbm affinity estimate (log intensity, higher = more binding, comparable within an allelic series)
- binding signal (HOXB6 [2]): 10.4 upbm affinity estimate (log intensity, higher = more binding, comparable within an allelic series)

Sequence: AATACCAA
- binding signal (HOXB6 [1]): 9.59 upbm affinity estimate (log intensity, higher = more binding, comparable within an allelic series)
- binding signal (HOXB6 [2]): 10.2 upbm affinity estimate (log intensity, higher = more binding, comparable within an allelic series)

Sequence: AAAAAAAT
- binding signal (HOXB6 [1]): 9.72 upbm affinity estimate (log intensity, higher = more binding, comparable within an allelic series)
- binding signal (HOXB6 [2]): 10.2 upbm affinity estimate (log intensity, higher = more binding, comparable within an allelic series)

Sequence: AGACACCC
- binding signal (SIX6): 10.5 upbm affinity estimate (log intensity, higher = more binding, comparable within an allelic series)

Sequence: ATTTCATA
- binding signal (HOXB6 [1]): 9.65 upbm affinity estimate (log intensity, higher = more binding, comparable within an allelic series)
- binding signal (HOXB6 [2]): 10.2 upbm affinity estimate (log intensity, higher = more binding, comparable within an allelic series)

Sequence: CTGCCTGC
- binding signal (HOXB6 [1]): 9.03 upbm affinity estimate (log intensity, higher = more binding, comparable within an allelic series)
- binding signal (HOXB6 [2]): 8.97 upbm affinity estimate (log intensity, higher = more binding, comparable within an allelic series)

Sequence: AAGGGACC
- binding signal (HOXB6 [1]): 9.07 upbm affinity estimate (log intensity, higher = more binding, comparable within an allelic series)
- binding signal (HOXB6 [2]): 8.97 upbm affinity estimate (log intensity, higher = more binding, comparable within an allelic series)

Sequence: ACGCCGCG
- binding signal (HOXB6 [1]): 9.12 upbm affinity estimate (log intensity, higher = more binding, comparable within an allelic series)
- binding signal (HOXB6 [2]): 9.15 upbm affinity estimate (log intensity, higher = more binding, comparable within an allelic series)

Sequence: TCATATCA
- binding signal (SIX6): 11.2 upbm affinity estimate (log intensity, higher = more binding, comparable within an allelic series)

Sequence: AATAAATC
- binding signal (ALX4): 10.8 upbm affinity estimate (log intensity, higher = more binding, comparable within an allelic series)

Sequence: AAGACACC
- binding signal (SIX6): 10.6 upbm affinity estimate (log intensity, higher = more binding, comparable within an allelic series)

Sequence: CGCAGGAG
- binding signal (HOXB6 [1]): 9.14 upbm affinity estimate (log intensity, higher = more binding, comparable within an allelic series)
- binding signal (HOXB6 [2]): 8.95 upbm affinity estimate (log intensity, higher = more binding, comparable within an allelic series)

Sequence: AATAAATA
- binding signal (ALX4): 11 upbm affinity estimate (log intensity, higher = more binding, comparable within an allelic series)
- binding signal (HOXC9): 11 upbm affinity estimate (log intensity, higher = more binding, comparable within an allelic series)

Sequence: CCGGAGCG
- binding signal (HOXB6 [1]): 9.07 upbm affinity estimate (log intensity, higher = more binding, comparable within an allelic series)
- binding signal (HOXB6 [2]): 9.17 upbm affinity estimate (log intensity, higher = more binding, comparable within an allelic series)

Sequence: CGCGTGCC
- binding signal (HOXB6 [1]): 9.06 upbm affinity estimate (log intensity, higher = more binding, comparable within an allelic series)
- binding signal (HOXB6 [2]): 9.06 upbm affinity estimate (log intensity, higher = more binding, comparable within an allelic series)

Sequence: AATAAAAG
- binding signal (ALX4): 10.4 upbm affinity estimate (log intensity, higher = more binding, comparable within an allelic series)
- binding signal (HOXC9): 11 upbm affinity estimate (log intensity, higher = more binding, comparable within an allelic series)

Sequence: CTGGTCCC
- binding signal (HOXB6 [1]): 9.06 upbm affinity estimate (log intensity, higher = more binding, comparable within an allelic series)
- binding signal (HOXB6 [2]): 9.01 upbm affinity estimate (log intensity, higher = more binding, comparable within an allelic series)

Sequence: CCCAGCTC
- binding signal (HOXB6 [1]): 9.08 upbm affinity estimate (log intensity, higher = more binding, comparable within an allelic series)
- binding signal (HOXB6 [2]): 9.08 upbm affinity estimate (log intensity, higher = more binding, comparable within an allelic series)
